# EWS-Fli block: blocks EWS/Fli oncoprotein-driven transcription | A673 NR0B1-luciferase reporter, viability-normalised | inhibition, % at 12.6 µM | hit rate 0.67% among 350,000 | AID 651661;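 active = mean inhibition of at least 50% after viability correction, with every replicate also passing that limit; inconclusive = mean reaches 50% but only one of two replicates passes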;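 note: firefly luciferase signal divided by Alamar Blue viability fluorescence both relative to DMSO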
# LMP1 NFkB inh: reduces LMP1-driven NF-kappaB luciferase signal; LMP1-induced NF-kappaB luciferase reporter cells, luminescence; AID 504558; inhibition, % at 12.5 µM; hit rate 0.69% among 350,000; in the data active = inhibition above about 41%; inconclusive = no clear call, values can overlap the other calls;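 note: 0% = neutral control wells and 100% = reference inhibitor control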
# PAX8 reporter: PAX8 transcriptional activity inhibition. RMG-I TPO-luciferase reporter, SteadyGlo, 24 h. AID 652154. hit rate 1.2% among 360,000. inhibition, % at 12.6 µM;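 active = mean replicate inhibition at least 60% with every replicate also reaching 60%; inconclusive = only one of the two criteria is met; inactive = mean below 60% and not all replicates reaching 60%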;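 note: luciferase light reporting Pax8 driven TPO promoter activity; plate controls were median of neutral control wells for no effect and mitoxantrone controls for full effect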
# LGR2 antag: blocks bursicon-induced cAMP signaling via Drosophila LGR2. HEK293 LGR2, CRE-luciferase, bursicon-stimulated, 4 h. inhibition, % at 9.99 µM. hit rate 0.35% among 380,000. AID 720647;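 active = drop in luminescence signal, shown as inhibition above about 50% in the replicate tests, limit read from the data, passing the limit was not always enough; inconclusive = probably only some replicates passing the limit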;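 note: agonist challenge used bursicon conditioned medium at about half maximal strength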
# PGC1a acetyl inh: modulators of PGC1a acetylation; U2OS PGC1a acetylation, AlphaScreen anti-acetyl-lysine; with virally co-expressed GCN5 acetyltransferase; inhibition, % at 15.6 µM; hit rate 0.17% among 350,000;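 active = every replicate shows inhibition of at least 40%; inconclusive = mean inhibition at least 40% but some replicate below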;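 note: 0% = neutral control wells and 100% = positive control wells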
# MITF TRPM1 inh: inhibitors of MITF-driven TRPM1 promoter in melanoma cells. SK-MEL-5 TRPM1 promoter luciferase, 24 h. inhibition, % at 12.5 µM. hit rate 0.83% among 330,000. AID 488899;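 active = mean inhibition across replicates of 60% or more, whatever share of single replicates reaches that level; inconclusive = some that reach 60%, reason not given; inactive = mean inhibition across replicates below 60%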
# Numbers without * were called inactive; ? = inconclusive; . = no result shown. Rows were chosen to be rich in hits. Some 2.2% of all compounds tested hit in one or more screens of this group.
SMILES,EWS-Fli block,LMP1 NFkB inh,PAX8 reporter,LGR2 antag,PGC1a acetyl inh,MITF TRPM1 inh
C[C@H]1CCCCO[C@H](CN(C)S(=O)(=O)c2ccc(Cl)cc2)[C@@H](C)CN([C@@H](C)CO)C(=O)c2cc(NS(=O)(=O)c3ccc(F)cc3)ccc2O1,14,.,86*,16,-2,.
O=C(N/N=C/c1cc(Br)ccc1O)C(=O)Nc1ccccc1OC(F)(F)C(F)F,.,30,.,24,15,66*
O=C(CCC(=O)c1ccccc1)NCCc1c[nH]c2ccccc12,10,-2,122*,1,-6,8
Cc1ccc(C(=O)c2ccc(O)cc2)cc1C,.,-8,-60,.,12,-35
CN1C(=O)c2cc(NC(=O)Cc3cccs3)ccc2OC[C@H]2O[C@H](CC(=O)NCc3ccc(-c4ccccc4)cc3)CC[C@H]21,-5,.,2,3,2,.
CC(C)CCNC(=O)C1CCN(S(=O)(=O)c2ccc3c(c2)CC(C)N3C(=O)C2CC2)CC1 (centres undefined),.,54*,-2,-14,-6,16
Clc1ccc(Cn2ncc3c(N4CCN(c5ccccc5)CC4)ncnc32)cc1,9,.,102*,5,-4,.
COc1cc(C2C3=C(COC3=O)OC(C)(C)Oc3cc4c(cc32)OCO4)cc(OC)c1OC (centres undefined),54*,1,93*,-17,6,54
O=S(=O)(c1ccccc1F)N1CC[C@@H]2[C@H](CO)Nc3ccc(-c4cccc(F)c4)cc3[C@@H]21,1,.,9,-9,1,.
COc1ccc([C@H]2CC(=O)C=C(c3cc(Cl)ccc3OC)C2)cc1,47,5,32,25,-4,18
N#Cc1ccc(-c2ccc3c(c2)[C@@H]2[C@@H](CCN2C(=O)C2CCC2)[C@@H](CO)N3)cc1,2,.,.,-11,11,.
COC(=O)Cc1[nH]n(-c2nc3ccccc3s2)c(=O)c1C(C)=Nc1ccc(Cl)cc1,6,38,-100,-5,.,80*
CN1c2ccc(C#Cc3cccnc3)cc2[C@@H]2[C@@H](CCN2C(=O)Cc2cccnc2)[C@@H]1CO,-12,.,88*,-3,-4,.
COc1ccc(C(c2sc3nc(C)nn3c2O)N2CCC(C(N)=O)CC2)cc1OC (centres undefined),-1,72*,-3,0,-7,0
COc1ccc(C(=O)N/N=C/c2ccc(OC)c(CN3CCN(c4ccc(F)cc4)CC3)c2)cc1,-3,-2,144*,.,-6,-8
COc1cccc(C#Cc2ccc3c(c2)O[C@H](CN(C)C(=O)c2ccccn2)[C@@H](C)CN([C@@H](C)CO)S3(=O)=O)c1,13,.,10,1,4,.
O=C(Nc1cnn(C23CC4CC(CC(C4)C2)C3)c1)c1cnn2c(C(F)(F)F)cc(-c3ccco3)nc12,7,13,.,79*,-2,75*
COc1ccc(C#Cc2cnc3c(c2)C(=O)N([C@@H](C)CO)C[C@H](C)[C@H](CN(C)C(=O)c2ccccc2F)O3)cc1,-2,.,.,15,-3,.
CCn1c2ccccc2c2cc(/C=N/NC(=O)c3ccccc3)ccc21,.,79*,.,.,?,19
C[C@@H]1CCCCO[C@@H](CN(C)Cc2ccc(C(F)(F)F)cc2)[C@@H](C)CN([C@H](C)CO)C(=O)c2cc(NS(=O)(=O)c3ccc(Cl)cc3)ccc2O1,-11,.,-16,12,9,.
CNC[C@H]1OCCCC[C@@H](C)Oc2ccc(NC(=O)C3CCCCC3)cc2C(=O)N([C@@H](C)CO)C[C@H]1C,2,.,11,-15,17,.
O=C(O)CCCN1C(=O)/C(=C\C(Cl)=C\c2ccccc2)SC1=S,?,-27,115*,-5,-14,66*
Cc1cc(C)c2c(=O)[nH]n(C3CCOC(C)(C)C3)c2n1 (centres undefined),0,8,11,-12,2,-4
O=c1oc2ccccc2cc1-c1cn2cccnc2n1,.,29,.,.,.,-1
C[C@H]1CN([C@@H](C)CO)C(=O)CCCn2cc(nn2)CO[C@H]1CN(C)C(=O)Nc1ccc(N2CCN(C)CC2)cc1,-1,.,2,-7,4,.
SMILES,EWS-Fli block,LMP1 NFkB inh,PAX8 reporter,LGR2 antag,PGC1a acetyl inh,MITF TRPM1 inh
CC[n+]1c(/C=C2\Sc3ccccc3N2C)ccc2cccc(C)c21,44,-14,61*,81*,.,104*
CCCNC(=O)Nc1ccc2c(c1)C(=O)N(C)C[C@@H](OC)[C@@H](C)CN(CC1CCCC1)[C@@H](C)CO2,-2,.,.,-1,3,.
O=C(Nc1ccc2c(c1)[C@@H]1C[C@H](CC(=O)N3CCc4ccccc4C3)O[C@@H](CO)[C@@H]1O2)Nc1ccccc1F,-2,.,22,12,-11,.
O=C(COc1ccccc1-c1ccccc1)N/N=C/c1cccc2ccccc12,.,7,.,.,-31,53
O=C(CCCC(=O)N/N=C\c1ccccn1)N/N=C\c1ccccn1,6,-7,0,-3,.,7
O=C(NCC[C@@H]1CC[C@H](NS(=O)(=O)Cc2ccccc2)[C@H](CO)O1)C1CCOCC1,-2,.,-8,10,2,.
COc1ccc(-c2ccc(C3[C@@H]4CN(S(=O)(=O)c5cccc(C)c5)C[C@H]3N4)cc2)cc1 (some centres undefined),-5,.,-4,-25,-10,.
O=C(O)c1cc2cc(F)ccc2[nH]1,3,85*,13,4,-1,21
Cc1[nH]n(-c2ccccc2)c(=O)c1N=Nc1cccc(C(=O)O)c1,62*,2,65*,24,14,?
Cc1cc(C(=O)Nc2cccc(C(=O)O)c2)oc1C,.,66*,.,.,7,87*
N/C(=N\OC(=O)Nc1ccccc1)c1ncc([N+](=O)[O-])s1,17,-32,42,-24,-11,68*
O=C(Nc1nc(-c2ccccn2)cs1)c1cc2ccccc2o1,2,19,24,-3,.,13
COc1ccc(C(=O)NNC(=O)Cc2nc3ccccc3n2C)cc1,7,-4,68*,0,9,-1
Nc1cc2c3c(cccc3c1)C(=O)N(CCN1CCCC1)C2=O,39,-13,11,-19,7,90*
CN(C)C(=O)C[C@H]1C=C[C@H](NC(=O)Nc2cccc(F)c2)[C@H](CO)O1,3,.,0,18,-20,.
O=[N+]([O-])c1cc(-c2nnc(-c3ccccc3)o2)ccc1Oc1ccc(Cl)cc1,-51,-11,98*,-53,.,5

# Screening results deposited in PubChem BioAssay by Broad Institute.
